Results published in the supplement of paper PMC10849652.
The full data set covers some 7,900 targets. This sample favours those with a hit. About 0.6% of all pairs of compound and target were hits. Unmarked numbers belong to inactive results.

Columns and labels:
Experiment in all cases: log2 fold change, soluble protein after heating vs DMSO (PISA); higher = thermal stabilisation; K562 cells, 10 uM, 30 min; active = over 0.2 and 3.5 SD of the protein, either way, in both replicates (recomputed)
[1] = compound: COC1=CC=C(C=C1)CN2C=CC3=C2C=C(C=C3)C(=O)NO
How it was run: (§1)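 Soluble protein was quantified by TMTpro 16plex LC-MS/MS after channel sums were equalised. It was obtained as the supernatant after 21,000xg for 90 min from pooled aliquots of K562 cells (2×10^6 cells/mL, 10 μM compound, 30 min) heated for 3 min across 48°C-58°C and extracted in PBS with 0.5% NP-40 at 4°C. Thermal stability values are relative to control samples and come from duplicates. They are given as log2 fold changes.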

[2] = compound: CON(C)C(=O)N1N=C(c2cc(F)ccc2F)S[C@@]1(CCCN)c1ccccc1 [filanesib]
How it was run: as §1

[3] = compound: CO[C@H]1C[C@@H]2CC[C@@H](C)[C@@](O)(O2)C(=O)C(=O)N2CCCC[C@H]2C(=O)O[C@H]([C@H](C)C[C@@H]2CC[C@H](n3cnnn3)[C@H](OC)C2)CC(=O)[C@H](C)/C=C(\C)[C@@H](O)[C@@H](OC)C(=O)[C@H](C)C[C@H](C)/C=C/C=C/C=C/1C [zotarolimus]
How it was run: as §1

[4] = compound: COc1cc(C(=O)O)ccc1NC(=O)[C@@H]1N[C@@H](CC(C)(C)C)[C@](C#N)(c2ccc(Cl)cc2F)[C@H]1c1cccc(Cl)c1F [idasanutlin]
How it was run: as §1

[5] = compound: COc1cc(Nc2ncc3c(n2)-c2ccc(Cl)cc2C(c2c(F)cccc2OC)=NC3)ccc1C(=O)O [alisertib]
How it was run: as §1

[6] = compound: COc1cc2nc(-c3cc(F)ccc3O)nc(N[C@@H]3CNC[C@H]3C(C)(C)O)c2cc1OC
How it was run: as §1

[7] = compound: COc1cc2ncnc(Nc3ccc(F)c(Cl)c3)c2cc1OCCCN1CCOCC1 [gefitinib]
How it was run: as §1

[8] = compound: COc1cccc2cc(-c3nc([C@H]4CC[C@H](C(=O)O)CC4)n4ncnc(N)c34)[nH]c12
How it was run: as §1

[9] = compound: CS(=O)(=O)CCNCc1ccc(-c2ccc3ncnc(Nc4ccc(OCc5cccc(F)c5)c(Cl)c4)c3c2)o1 [lapatinib]
How it was run: as §1

[10] = compound: CS(=O)(=O)N1CCN(Cc2cc3nc(-c4cccc5[nH]ncc45)nc(N4CCOCC4)c3s2)CC1 [pictilisib]
How it was run: as §1

Chain of UniProt P12956 (P12956 whole entry, looked up): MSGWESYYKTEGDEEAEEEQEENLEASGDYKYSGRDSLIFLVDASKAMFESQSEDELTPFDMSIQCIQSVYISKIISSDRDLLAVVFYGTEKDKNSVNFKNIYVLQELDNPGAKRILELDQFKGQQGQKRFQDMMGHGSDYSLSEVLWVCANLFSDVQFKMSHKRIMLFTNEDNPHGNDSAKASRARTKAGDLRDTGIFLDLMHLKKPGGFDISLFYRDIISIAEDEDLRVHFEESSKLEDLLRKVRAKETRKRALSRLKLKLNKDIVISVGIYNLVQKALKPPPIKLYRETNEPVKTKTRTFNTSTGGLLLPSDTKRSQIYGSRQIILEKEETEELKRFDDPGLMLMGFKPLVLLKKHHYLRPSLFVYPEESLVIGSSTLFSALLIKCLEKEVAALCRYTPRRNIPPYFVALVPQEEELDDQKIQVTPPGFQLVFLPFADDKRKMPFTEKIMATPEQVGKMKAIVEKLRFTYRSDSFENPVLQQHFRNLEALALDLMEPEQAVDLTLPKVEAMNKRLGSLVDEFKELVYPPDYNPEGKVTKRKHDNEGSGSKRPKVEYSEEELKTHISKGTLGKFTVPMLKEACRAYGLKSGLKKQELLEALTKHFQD
Chain of UniProt Q15642 (Q15642 whole entry, looked up): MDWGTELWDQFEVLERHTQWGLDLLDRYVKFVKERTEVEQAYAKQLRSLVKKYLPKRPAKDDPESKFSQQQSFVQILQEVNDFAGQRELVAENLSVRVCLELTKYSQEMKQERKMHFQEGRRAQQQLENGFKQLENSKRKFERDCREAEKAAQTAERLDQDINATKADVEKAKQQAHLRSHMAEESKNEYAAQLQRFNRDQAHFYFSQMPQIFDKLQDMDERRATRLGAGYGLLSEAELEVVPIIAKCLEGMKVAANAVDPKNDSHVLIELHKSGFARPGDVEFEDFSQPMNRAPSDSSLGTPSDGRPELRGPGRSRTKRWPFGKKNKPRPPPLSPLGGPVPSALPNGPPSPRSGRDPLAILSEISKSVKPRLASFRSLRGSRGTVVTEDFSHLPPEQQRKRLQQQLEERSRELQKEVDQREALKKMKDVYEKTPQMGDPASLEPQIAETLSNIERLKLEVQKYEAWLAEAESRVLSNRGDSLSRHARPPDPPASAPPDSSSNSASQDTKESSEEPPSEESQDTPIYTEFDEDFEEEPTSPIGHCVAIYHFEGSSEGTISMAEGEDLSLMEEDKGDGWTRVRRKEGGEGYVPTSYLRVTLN
Chain of UniProt Q9H6R7 (Q9H6R7 whole entry, looked up): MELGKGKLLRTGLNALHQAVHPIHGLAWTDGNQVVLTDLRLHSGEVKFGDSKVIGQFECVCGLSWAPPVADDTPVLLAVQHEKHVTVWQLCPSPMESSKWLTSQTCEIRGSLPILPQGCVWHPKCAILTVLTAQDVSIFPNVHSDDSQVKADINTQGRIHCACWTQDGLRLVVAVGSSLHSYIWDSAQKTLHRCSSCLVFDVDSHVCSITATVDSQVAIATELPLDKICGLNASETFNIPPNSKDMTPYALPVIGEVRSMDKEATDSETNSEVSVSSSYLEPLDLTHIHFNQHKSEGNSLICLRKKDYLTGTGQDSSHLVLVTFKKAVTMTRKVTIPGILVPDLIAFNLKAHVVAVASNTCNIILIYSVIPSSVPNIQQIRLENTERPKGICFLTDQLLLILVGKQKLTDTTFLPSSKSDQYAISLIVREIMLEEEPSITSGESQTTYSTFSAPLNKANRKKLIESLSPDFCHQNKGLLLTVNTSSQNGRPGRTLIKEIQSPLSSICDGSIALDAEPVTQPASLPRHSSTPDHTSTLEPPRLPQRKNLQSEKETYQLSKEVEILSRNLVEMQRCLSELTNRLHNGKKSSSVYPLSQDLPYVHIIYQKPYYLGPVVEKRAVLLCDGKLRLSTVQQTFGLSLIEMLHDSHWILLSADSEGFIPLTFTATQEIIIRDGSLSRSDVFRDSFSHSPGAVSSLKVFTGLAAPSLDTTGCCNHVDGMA
Chain of UniProt P13010 (P13010 whole entry, looked up): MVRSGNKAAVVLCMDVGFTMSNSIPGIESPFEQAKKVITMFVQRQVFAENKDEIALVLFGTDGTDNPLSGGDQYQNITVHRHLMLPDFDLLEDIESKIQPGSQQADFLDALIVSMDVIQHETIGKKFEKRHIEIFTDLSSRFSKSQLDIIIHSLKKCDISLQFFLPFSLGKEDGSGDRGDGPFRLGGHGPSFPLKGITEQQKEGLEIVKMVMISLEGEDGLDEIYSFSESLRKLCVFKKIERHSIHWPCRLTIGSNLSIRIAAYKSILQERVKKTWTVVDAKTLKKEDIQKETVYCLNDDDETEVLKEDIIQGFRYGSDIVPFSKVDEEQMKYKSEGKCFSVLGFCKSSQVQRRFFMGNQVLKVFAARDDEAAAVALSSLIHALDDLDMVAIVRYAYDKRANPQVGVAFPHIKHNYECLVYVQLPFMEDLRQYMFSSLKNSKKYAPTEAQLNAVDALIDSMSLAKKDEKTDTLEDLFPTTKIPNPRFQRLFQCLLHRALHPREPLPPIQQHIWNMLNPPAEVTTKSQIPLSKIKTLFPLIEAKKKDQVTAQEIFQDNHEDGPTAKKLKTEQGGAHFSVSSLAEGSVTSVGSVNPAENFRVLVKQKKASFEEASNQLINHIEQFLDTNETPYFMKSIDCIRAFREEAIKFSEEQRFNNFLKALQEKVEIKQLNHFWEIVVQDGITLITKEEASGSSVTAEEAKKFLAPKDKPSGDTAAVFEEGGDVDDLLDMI
Chain of UniProt Q9NX61 (Q9NX61 whole entry, looked up): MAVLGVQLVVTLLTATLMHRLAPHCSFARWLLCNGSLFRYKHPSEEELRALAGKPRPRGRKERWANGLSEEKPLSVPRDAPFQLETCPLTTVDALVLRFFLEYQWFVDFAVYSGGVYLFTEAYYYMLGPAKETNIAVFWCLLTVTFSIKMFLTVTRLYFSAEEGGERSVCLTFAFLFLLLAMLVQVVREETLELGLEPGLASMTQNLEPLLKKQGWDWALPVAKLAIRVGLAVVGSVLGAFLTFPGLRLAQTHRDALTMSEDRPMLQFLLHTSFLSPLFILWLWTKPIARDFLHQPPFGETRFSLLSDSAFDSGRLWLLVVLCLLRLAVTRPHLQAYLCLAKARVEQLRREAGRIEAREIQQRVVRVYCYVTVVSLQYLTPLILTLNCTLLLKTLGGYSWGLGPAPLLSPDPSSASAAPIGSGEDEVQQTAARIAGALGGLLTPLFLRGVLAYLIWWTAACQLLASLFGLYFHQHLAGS
Chain of UniProt O75554 (O75554 whole entry, looked up): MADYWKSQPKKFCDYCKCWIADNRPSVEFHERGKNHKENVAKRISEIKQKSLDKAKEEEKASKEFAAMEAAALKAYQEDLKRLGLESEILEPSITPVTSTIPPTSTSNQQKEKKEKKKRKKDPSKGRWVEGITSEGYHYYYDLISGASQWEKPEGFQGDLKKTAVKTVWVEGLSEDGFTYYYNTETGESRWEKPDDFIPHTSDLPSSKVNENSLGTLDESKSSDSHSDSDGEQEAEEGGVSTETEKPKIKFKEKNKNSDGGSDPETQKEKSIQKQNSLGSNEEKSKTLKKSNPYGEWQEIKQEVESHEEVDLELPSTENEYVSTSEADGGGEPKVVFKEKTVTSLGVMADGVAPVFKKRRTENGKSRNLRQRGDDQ
Chain of UniProt P68366 (P68366 whole entry, looked up): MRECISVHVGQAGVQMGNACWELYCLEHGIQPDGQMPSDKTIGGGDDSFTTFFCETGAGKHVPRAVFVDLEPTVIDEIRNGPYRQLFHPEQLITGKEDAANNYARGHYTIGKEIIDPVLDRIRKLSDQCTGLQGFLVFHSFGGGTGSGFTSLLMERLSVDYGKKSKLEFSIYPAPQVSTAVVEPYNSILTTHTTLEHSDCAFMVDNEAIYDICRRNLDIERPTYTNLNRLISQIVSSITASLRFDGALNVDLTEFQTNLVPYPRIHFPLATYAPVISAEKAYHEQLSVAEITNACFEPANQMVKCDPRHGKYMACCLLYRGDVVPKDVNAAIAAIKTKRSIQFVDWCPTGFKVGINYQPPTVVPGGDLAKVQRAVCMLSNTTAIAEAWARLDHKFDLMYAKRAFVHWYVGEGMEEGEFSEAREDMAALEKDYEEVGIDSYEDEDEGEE
Chain of UniProt Q96JC1 (Q96JC1 whole entry, looked up): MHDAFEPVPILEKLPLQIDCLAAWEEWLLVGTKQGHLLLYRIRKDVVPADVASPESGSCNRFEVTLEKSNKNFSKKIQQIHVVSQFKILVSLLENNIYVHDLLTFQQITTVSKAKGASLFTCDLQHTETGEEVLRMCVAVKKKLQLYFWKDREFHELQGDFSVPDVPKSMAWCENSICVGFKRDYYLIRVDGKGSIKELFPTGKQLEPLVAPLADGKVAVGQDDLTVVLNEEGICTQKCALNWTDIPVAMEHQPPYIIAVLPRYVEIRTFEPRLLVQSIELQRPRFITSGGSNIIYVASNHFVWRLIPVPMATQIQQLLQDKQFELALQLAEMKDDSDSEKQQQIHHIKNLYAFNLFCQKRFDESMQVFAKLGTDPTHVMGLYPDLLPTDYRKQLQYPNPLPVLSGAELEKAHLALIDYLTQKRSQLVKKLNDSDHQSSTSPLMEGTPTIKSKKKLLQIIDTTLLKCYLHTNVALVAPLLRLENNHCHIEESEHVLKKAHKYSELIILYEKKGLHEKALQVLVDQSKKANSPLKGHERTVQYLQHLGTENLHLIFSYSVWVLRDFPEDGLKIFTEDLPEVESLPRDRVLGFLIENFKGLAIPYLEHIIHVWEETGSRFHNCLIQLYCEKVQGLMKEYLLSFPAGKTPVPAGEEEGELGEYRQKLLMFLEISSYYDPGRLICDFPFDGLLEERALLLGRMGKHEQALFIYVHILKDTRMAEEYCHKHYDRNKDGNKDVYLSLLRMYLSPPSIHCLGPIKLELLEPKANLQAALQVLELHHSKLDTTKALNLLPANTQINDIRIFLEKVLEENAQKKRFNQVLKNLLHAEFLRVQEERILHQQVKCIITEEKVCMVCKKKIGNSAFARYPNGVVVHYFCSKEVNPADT
Chain of UniProt Q9UBK9 (Q9UBK9 whole entry, looked up): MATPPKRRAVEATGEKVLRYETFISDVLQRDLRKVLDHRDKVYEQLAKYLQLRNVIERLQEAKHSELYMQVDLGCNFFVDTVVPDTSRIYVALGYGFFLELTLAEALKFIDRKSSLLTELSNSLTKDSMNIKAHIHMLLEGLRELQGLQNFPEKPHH

Target | log2 fold change [1] | log2 fold change [2] | log2 fold change [3] | log2 fold change [4] | log2 fold change [5] | log2 fold change [6] | log2 fold change [7] | log2 fold change [8] | log2 fold change [9] | log2 fold change [10]
XRCC5 (UniProt P13010) | 0.19 | -0.049 | 0.087 | 0.014 | 0.061 | -0.232 | 0.076 | -0.087 | 0.024 | -0.047
UBE2J1 (UniProt Q9Y385) | -0.209 | 0.119 | 0.046 | -0.12 | -0.259 | 0.232 | -0.035 | 0.241 | -0.064 | -0.081
XRCC6 (UniProt P12956) | 0.006 | -0.021 | 0.058 | -0.059 | -0.014 | -0.097 | -0.01 | -0.008 | 0.013 | -0.024
XPOT (UniProt O43592) | 0.011 | -0.052 | 0.022 | -0.073 | -0.059 | 0.033 | -0.023 | -0.046 | -0.028 | 0.023
TP53BP1 isoform 2 (UniProt Q12888) | 0.006 | 0.059 | 0.054 | 0.04 | 0.046 | -0.089 | -0.014 | -0.041 | 0.028 | 0
TRAPPC13 isoform 5 (UniProt A5PLN9) | 0.094 | 0.052 | 0.045 | -0.016 | -0.123 | 0.009 | 0.005 | -0.046 | 0.116 | 0.015
UBE3D (UniProt Q7Z6J8) | -0.005 | 0.08 | -0.033 | -0.009 | -0.088 | -0.022 | 0.035 | 0.009 | -0.069 | 0.139
UGGT1 (UniProt Q9NYU2) | -0.041 | -0.008 | 0.012 | -0.014 | -0.07 | 0.009 | -0.006 | -0.01 | 0.035 | -0.005
TMEM106B (UniProt Q9NUM4) | 0.021 | 0.06 | -0.082 | -0.032 | -0.012 | -0.027 | 0.04 | 0.057 | -0.005 | 0.027
VPS37A (UniProt Q8NEZ2) | -0.046 | -0.011 | 0.107 | 0.002 | -0.054 | 0.001 | 0.05 | 0.024 | -0.035 | 0.058
TNPO2 (UniProt O14787) | -0.022 | -0.005 | 0.065 | -0.194 | -0.071 | -0.069 | 0.027 | -0.038 | -0.048 | -0.076
VPS50 (UniProt Q96JG6) | 0.023 | -0.021 | 0.028 | -0.157 | 0.019 | 0.012 | 0.007 | -0.027 | -0.006 | -0.003
TNPO3 (UniProt Q9Y5L0) | 0.053 | -0.094 | 0.036 | -0.074 | -0.064 | -0.035 | -0.012 | -0.004 | -0.035 | 0.077
TRABD (UniProt Q9H4I3) | 0.001 | 0.051 | 0.11 | 0.167 | -0.109 | 0.198 | 0.149 | -0.006 | 0.081 | 0.15
UFD1 isoform 1 (UniProt Q92890) | 0.225 (active) | -0.033 | -0.028 | -0.043 | -0.023 | -0.052 | -0.001 | 0.033 | 0.018 | -0.037
TMEM161A (UniProt Q9NX61) | -0.021 | -0.148 | -0.072 | -0.167 | 0.009 | -0.033 | -0.01 | 0.051 | 0.075 | -0.106
WBP4 (UniProt O75554) | 0.001 | -0.082 | -0.025 | 0.022 | -0.042 | -0.009 | 0.014 | -0.003 | 0.05 | -0.139
TOMM20 (UniProt Q15388) | -0.011 | -0.213 | 0.005 | -0.022 | -0.029 | -0.25 | 0.005 | -0.001 | 0.045 | 0.007
UXT isoform 2 (UniProt Q9UBK9) | 0.473 (active) | 0.001 | -0.067 | 0.026 | -0.016 | 0.033 | 0.049 | -0.025 | 0.077 | 0.25
TRIP10 (UniProt Q15642) | 0.054 | 0.01 | -0.007 | -0.061 | -0.026 | 0.083 | -0.014 | -0.04 | 0.021 | 0.033
TUBA4A (UniProt P68366) | 0.032 | -0.108 | 0.044 | -0.108 | -0.027 | -0.043 | 0.019 | 0.071 | 0.04 | 0.04
VPS18 (UniProt Q9P253) | -0.011 | 0.009 | 0.024 | -0.053 | -0.102 | -0.017 | -0.028 | -0.041 | 0.033 | -0.07
VPS39 (UniProt Q96JC1) | -0.038 | -0.119 | 0.023 | -0.028 | -0.012 | 0.021 | 0.051 | -0.059 | -0.012 | -0.035
TMEM173 (UniProt Q86WV6) | -0.177 | 0.007 | 0.025 | -0.209 | -0.073 | 0.034 | -0.013 | -0.008 | -0.062 | -0.037
WDR43 (UniProt Q15061) | -0.014 | -0.019 | -0.017 | -0.072 | -0.061 | 0.058 | -0.006 | 0.042 | -0.025 | 0.06
USP3 (UniProt Q9Y6I4) | 0.131 | -0.246 | 0.009 | -0.039 | 0.085 | -0.201 | -0.007 | -0.014 | 0.053 | 0.027
WASH2P (UniProt Q6VEQ5) | 0.007 | -0.067 | -0.029 | -0.055 | -0.027 | 0.067 | 0.001 | -0.036 | 0.016 | 0.053
WDCP (UniProt Q9H6R7) | -0.028 | -0.029 | 0.094 | -0.049 | -0.074 | 0.072 | -0.061 | -0.049 | -0.037 | 0.126
TMEM223 (UniProt A0PJW6) | -0.042 | -0.109 | 0.083 | -0.112 | -0.046 | -0.147 | -0.028 | 0.038 | 0.018 | -0.007
